Experimental findings from PMC8384837, “Expanding the binding specificity for RNA recognition by a PUF domain” are described below.

Common to all, as to test: yeast three-hybrid, YBZ-1, SC-Leu-His + 0.5 mM 3-AT, 4 days
What all share (conditions): tags: N-Gal4 AD-HA kept; label: inside an RPR1-promoter hybrid RNA with tandem MS2 sites; ssRNA

The target in one experiment is PUM1 PUF domain R1-ARR (Homo sapiens, UniProt Q14671 828-1176, S863A;Q867R). An outline of the steps:
(§1)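 A centromeric plasmid in strain YBZ-1 co-expressed Pumilio-1 PUF domain libraries, randomized at the three base-contacting residues of each repeat, with matching RNA elements; the strain carries a LexA–MS2 coat fusion and a HIS3 reporter. After four days on SC-Leu (input) or SC-Leu-His + 0.5 mM 3-AT (selection), the repeat regions were PCR-amplified and Illumina-sequenced. The interaction score is the log change in variant frequency from input to selection, using log2 and a pseudocount of 1 where absent.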

The target in a further experiment is PUM1 PUF domain R5-RAC (Homo sapiens, UniProt Q14671 828-1176, C1007R;R1008A;Q1011C). An outline of the steps: as §1
Another experiment has as its target PUM1 PUF domain R5-HRL (Homo sapiens, UniProt Q14671 828-1176, C1007H;Q1011L). The essentials: as §1
Another experiment concerns the target PUM1 PUF domain R5-KGS (Homo sapiens, UniProt Q14671 828-1176, C1007K;R1008G;Q1011S). The essentials:
as §1

A further experiment addresses T1, PUM1 PUF domain R6-IWR (Homo sapiens, UniProt Q14671 828-1176, N1043I;Y1044W;Q1047R).
T1 sequence: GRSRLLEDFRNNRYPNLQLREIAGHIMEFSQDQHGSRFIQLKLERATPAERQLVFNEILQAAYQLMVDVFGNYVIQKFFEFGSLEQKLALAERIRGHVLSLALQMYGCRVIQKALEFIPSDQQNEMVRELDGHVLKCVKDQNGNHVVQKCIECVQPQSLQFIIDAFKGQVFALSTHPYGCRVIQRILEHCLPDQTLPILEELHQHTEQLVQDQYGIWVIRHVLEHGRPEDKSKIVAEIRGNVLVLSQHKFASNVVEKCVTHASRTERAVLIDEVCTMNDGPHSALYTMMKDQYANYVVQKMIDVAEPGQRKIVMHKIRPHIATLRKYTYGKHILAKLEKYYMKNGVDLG
An outline of the steps:
as §1

For a further experiment, the target named is PUM1 PUF domain R4-DYR (Homo sapiens, UniProt Q14671 828-1176, N971D;H972Y;Q975R). The essentials: as §1
Another experiment addresses PUM1 PUF domain R4-GWW (Homo sapiens, UniProt Q14671 828-1176, N971G;H972W;Q975W). The essentials: as §1
The target of the next experiment is PUM1 PUF domain R4-CYP (Homo sapiens, UniProt Q14671 828-1176, N971C;H972Y;Q975P). An outline of the steps: as §1
The target of another experiment is PUM1 PUF domain R4-SNR (Homo sapiens, UniProt Q14671 828-1176, N971S;H972N;Q975R). An outline of the steps:
as §1

The next experiment has as its target PUM1 PUF domain R4-NWP (Homo sapiens, UniProt Q14671 828-1176, H972W;Q975P). The essentials:
as §1

For another experiment, the target named is PUM1 PUF domain R4-EYI (Homo sapiens, UniProt Q14671 828-1176, N971E;H972Y;Q975I). The essentials: as §1
The next experiment addresses PUM1 PUF domain R4-SWP (Homo sapiens, UniProt Q14671 828-1176, N971S;H972W;Q975P). An outline of the steps:
as §1

With “GGCUAGAACUAGUGGAUCCCCCGGCGCCCGGCGGCUCGAGCCCGGGUAAGUGUAAAUGGUCUGCAUGCCGCCGGGCGCCAUGCCUGCAGGUCGACUCUAGAAAACAUG”, the binding signal with PUM1 PUF domain R1-ARR is 0.69 log2 enrichment (interaction score).
As to “GGCUAGAACUAGUGGAUCCCCCGGCGCCCGGCGGCUCGAGCCCGGGUAAGUGUCAAUAGUCUGCAUGCCGCCGGGCGCCAUGCCUGCAGGUCGACUCUAGAAAACAUG”, the results for the binding signal in the experiment with PUM1 PUF domain R5-RAC, with PUM1 PUF domain R5-HRL and with PUM1 PUF domain R5-KGS were 3.54 log2 enrichment (interaction score), 2.78 log2 enrichment (interaction score) and 4.66 log2 enrichment (interaction score), respectively.
In the case of “GGCUAGAACUAGUGGAUCCCCCGGCGCCCGGCGGCUCGAGCCCGGGUAAGUGAAAAUAGUCUGCAUGCCGCCGGGCGCCAUGCCUGCAGGUCGACUCUAGAAAACAUG”, in the experiment with PUM1 PUF domain R6-IWR, the binding signal is 1.61 log2 enrichment (interaction score).
On to “GGCUAGAACUAGUGGAUCCCCCGGCGCCCGGCGGCUCGAGCCCGGGUAAGUGUACAUAGUCUGCAUGCCGCCGGGCGCCAUGCCUGCAGGUCGACUCUAGAAAACAUG”, for which the binding signal was 6.53 log2 enrichment (interaction score) in the experiment with PUM1 PUF domain R4-DYR, 0.85 log2 enrichment (interaction score) with PUM1 PUF domain R4-GWW, 6.17 log2 enrichment (interaction score) with PUM1 PUF domain R4-CYP and 2.06 log2 enrichment (interaction score) with PUM1 PUF domain R4-SNR.
“GGCUAGAACUAGUGGAUCCCCCGGCGCCCGGCGGCUCGAGCCCGGGUAAGUGUAUAUAGUCUGCAUGCCGCCGGGCGCCAUGCCUGCAGGUCGACUCUAGAAAACAUG”: the binding signal is 2.37 log2 enrichment (interaction score) with PUM1 PUF domain R4-NWP; 6.18 log2 enrichment (interaction score) with PUM1 PUF domain R4-DYR; 3.01 log2 enrichment (interaction score) with PUM1 PUF domain R4-EYI; 2.9 log2 enrichment (interaction score) with PUM1 PUF domain R4-SNR; 5.26 log2 enrichment (interaction score) with PUM1 PUF domain R4-SWP.
